In PubChem BioAssay (NCATS):
Where “and” joins values, the source holds several entries; their conditions need not be identical. Equal values may be shown once. Inconclusive results are not listed. Calls of active or inactive are those of the source. The call rests on the fitted dose curve; in most records, active means well fitted inhibition curve with a large enough effect; inconclusive means small, poorly fitted or top-dose-only effect; inactive means flat fitted curve, though single readings scatter.

Each compound was assayed on Zika virus NS2B-NS3 protease (assay: Primary screen GU AMC qHTS for Zika virus inhibitors (AID 1347154; further: nearly all actives have a fitted effect of over 70% in size;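 on activity change, negative = inhibition: 0% = no-inhibitor control and -100% = no-enzyme control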)). Conditions: Zika NS2B-NS3 unlinked protease, AMC fluorogenic substrate; series mostly up to 54.1 µM; activity change, negative = inhibition: at the top concentration.
Summary of the method: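 Unlinked Zika NS2B hydrophilic domain–NS3 protease complex at 25 nM in 10 mM Tris-HCl pH 8.0, 0.01% Tween 20, with an AMC peptide substrate. Fluorescence change (340/450 nm) over 15 min at room temperature, normalized to controls, fitted to 4-parameter Hill.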
Potency means the concentration at half of the fitted maximal effect.

SMILES | activity change, negative = inhibition | Potency
Oc1ccccc1-c1ccccc1 | -8.25% (inactive) | –
C=C1C[C@@H]2[C@H](CC[C@]3(C)C(=O)CC[C@@H]23)[C@@]2(C)C=CC(=O)C=C12 | -2.51% (inactive) | –
FC(F)(F)c1cccc(C2=CCN(CCc3ccc4ccccc4c3)CC2)c1 | – | inactive
Oc1ccc(Cl)cc1Cc1ccccc1 | -15.4% (inactive) | –
c1ccc2c(c1)Nc1ccccc1S2 | – | inactive
CNC(=O)N1N=C(c2ccc(N)cc2)c2cc3c(cc2CC1C)OCO3 (stereo unspecified) | 1.69% (inactive) | –
CN(C)CCc1ccc(O)cc1 | – | inactive
C#CCOC(C(=O)OCCN(C)C)(c1ccccc1)c1ccccc1 | 0.547% (inactive) | –
CC1OC(C)OC(C)O1 (stereo unspecified) | -2.95% (inactive) | –
C=CCN1CC[C@]23c4c5ccc(O)c4O[C@H]2C(=O)CC[C@@]3(O)[C@H]1C5 | -0.604% (inactive) | –
CN(C)CCN(C)CCc1ccc(Cl)c(Cl)c1 | – | inactive
N[C@@H]1C[C@H]1c1ccccc1 | -3.34% (inactive) | –
O=C(NC(O)C(Cl)(Cl)Cl)NC(O)C(Cl)(Cl)Cl (stereo unspecified) | -0.419% (inactive) | –
CC(C)(N)Cc1ccc(Cl)cc1 | -3.06% (inactive) | –
CC(C)=CC1C(C(=O)OCc2cccc(Oc3ccccc3)c2)C1(C)C (stereo unspecified) | -10.3% (inactive) | –
C=C1CC[C@@]2(O)[C@H]3Cc4ccc(O)c5c4[C@@]2(CCN3CC2CC2)[C@H]1O5 | 4.74% (inactive) | –
O=C1CC[C@@]2(O)[C@H]3Cc4ccc(O)c5c4[C@@]2(CCN3CC2CC2)[C@H]1O5 | – | inactive
NCCc1cc(O)c(O)cc1O | – | 4.55 µM (active) and 21.2 µM (active)
CC(C)NCC(O)c1ccccc1Cl (stereo unspecified) | -3.79% (inactive) | –
COc1ccc2c(c1OC)CN1CCc3cc4c(cc3C1C2)OCO4 (stereo unspecified) | – | inactive
NP(N)(=O)NC(=O)c1ccc(F)cc1 | – | inactive
